This is part of a sample that, as a whole, favours compounds with a hit. Of some 79,000 tested, about 15% had one in any assay. Values without a mark were called inactive. Active and inactive are the calls of the source. No stated cut-off is given here; in the data, active means growth inhibition above about 70%; inactive means the rest.

The experiment can be described thus: NCI Yeast Anticancer Drug Screen. Data for the rad18 strain (AID 177). The conditions noted are these: S. cerevisiae rad18 mutant growth inhibition, stronger effect = higher value. The protocol:
Growth inhibition of yeast strains with defined genetic alterations is measured as a screen for potential anti-cancer activity. Selected strains with alterations in DNA damage repair or cell cycle control were exposed to compounds and growth inhibition was measured relative to vehicle treated controls. The strain used in this assay is rad18

Take `CCc1cc(O)c(Cl)c(C)c1Cl`: the growth inhibition (at 1.2 µM) was -14%; the growth inhibition (at 3.7 µM) was -30%; the growth inhibition (at 11.0 µM) was -40%; the growth inhibition (at 33.0 µM) was -27%; the growth inhibition (at 100.0 µM) was 63%.

In the case of `CCc1c(Cl)c(C)cc(O)c1Cl`, the growth inhibition is, setting by setting: (at 1.2 µM) -20%; (at 3.7 µM) 6%; (at 11.0 µM) -23%; (at 33.0 µM) -46%; (at 100.0 µM) 50%.

Consider `CC[n+]1oc(C(=O)c2ccc(Cl)cc2)c(-c2ccccc2)c1-c1ccccc1.[Cl][Fe]([Cl])([Cl])[Cl]`, for which the growth inhibition by setting is: (at 1.2 µM) 4%; (at 3.7 µM) 7%; (at 11.0 µM) 24%; (at 33.0 µM) 49%; (at 100.0 µM) 79% (active).

For the compound `O=C1Nc2ccc(Br)cc2C1=Nc1ccc2c(c1)OCO2`, the growth inhibition by setting is: (at 1.2 µM) -36%; (at 3.7 µM) -34%; (at 11.0 µM) -42%; (at 33.0 µM) -44%; (at 100.0 µM) -29%.

On to `C/C(=N\Nc1ccc([N+](=O)[O-])cc1[N+](=O)[O-])c1sc(-n2nc(-c3ccccc3)cc2-c2ccccc2)nc1C`, for which the growth inhibition reads like this: (at 1.2 µM) -9%; (at 3.7 µM) 11%; (at 11.0 µM) 14%; (at 33.0 µM) 24%; (at 100.0 µM) 36%.

For `CC(C)/C(Cl)=N\OC(=O)Nc1ccc(F)cc1F`, the growth inhibition is -3% (at 1.2 µM); -1% (at 3.7 µM); 4% (at 11.0 µM); 17% (at 33.0 µM); 79% (active) (at 100.0 µM).

On to `Oc1ccc2c(c1)C(O)CCCC2` (stereo not given), for which the growth inhibition by setting is: (at 1.2 µM) 2%; (at 3.7 µM) 10%; (at 11.0 µM) 20%; (at 33.0 µM) 36%; (at 100.0 µM) 90% (active).

Consider `CC(=O)ON=C1C=CC(=C(C#N)c2ccc(Cl)cc2)C=C1`, for which the growth inhibition (at 1.2 µM) is 2%; the growth inhibition (at 3.7 µM) is 1%; the growth inhibition (at 11.0 µM) was 2%; the growth inhibition (at 33.0 µM) was 19%; the growth inhibition (at 100.0 µM) was 67%.

For the origin of these results see PubChem BioAssay (NCI).
